This is an account of results in PMC4242493, “Sequence specificity incompletely defines the genome-wide occupancy of Myc”.

The full ranking holds about 33,000 sequences; the median of “normalized occupancy” is about 0.075, and the highest 2% start at about 0.095. The entries come from a sample that favours the highest values as a whole.

MaxL homodimer, sequence (P61244 whole entry): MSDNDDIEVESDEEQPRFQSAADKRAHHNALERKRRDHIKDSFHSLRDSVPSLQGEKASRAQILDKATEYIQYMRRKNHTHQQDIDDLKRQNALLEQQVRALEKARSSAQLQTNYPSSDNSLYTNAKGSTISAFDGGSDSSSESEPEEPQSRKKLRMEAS

In this test the target is MaxL homodimer (Homo sapiens, UniProt P61244 1-160). Briefly: universal protein-binding microarray (PBM); PBS-based mixture, 10 nM His-tagged protein dimer, 2% milk, 200 ng/uL BSA, 50 ng/uL salmon testes DNA, 0.02% TX-100; detection with Alexa 488 anti-His antibody;; high values mean tight binding. Conditions: protein: recombinant; tags: C-terminal His-tag (pET21a); chain copies: 2; dsDNA, one strand shown. In a few lines:
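Binding occupancy is a fluorescence intensity normalised to the intensity of the highest-ranked sequence word. Those intensities came from 8-mers on Agilent 4 x 44 K 'all 10-mer' universal arrays incubated with 10 nM His-tagged protein dimer. Bound protein was detected with 10 ng/μL fluorophore-conjugated anti-His antibody before scanning on a GenePix 4400A.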
As for ATCGTGCC, the binding signal was 0.08 normalized occupancy.
To GTAACACA belongs 0.0828 normalized occupancy.
As for GATGTCCA, the binding signal was 0.0757 normalized occupancy.
To CATCGTGG belongs 0.0917 normalized occupancy.
Under CATGCTCG stands 0.106 normalized occupancy; under ACACGTTA, 0.118 normalized occupancy; under CTACGCAC, 0.0773 normalized occupancy.
As for AACCAAGT, the binding signal worked out at 0.0721 normalized occupancy.
Under CGTGATCA stands 0.0962 normalized occupancy; under AAATGCTG, 0.0762 normalized occupancy; under CACACGCC, 0.0955 normalized occupancy.
For CCTCCTCC, the binding signal stood at 0.0782 normalized occupancy.
As for GCGTGCAA, the binding signal was found to be 0.0963 normalized occupancy.
To CATCTCAA belongs 0.0793 normalized occupancy; to ATAGGGAT, 0.0812 normalized occupancy; to CGCATAGC, 0.0734 normalized occupancy.
To ACACATAA belongs 0.082 normalized occupancy; to AATGCTGC, 0.0788 normalized occupancy.
Under CAACACGA stands 0.0817 normalized occupancy.
Take ACACCTGG: the binding signal was 0.0881 normalized occupancy.
In the case of CTGCACGA, the binding signal was determined as 0.0824 normalized occupancy.
Under AATCTTCA stands 0.072 normalized occupancy; under CGTACGCC, 0.0757 normalized occupancy.
Under GACGTTGA stands 0.0764 normalized occupancy.
With CCATGAGC, the binding signal came out at 0.0818 normalized occupancy.
Take ACGGGGAC: the binding signal amounted to 0.0795 normalized occupancy.
With ACTTTAGG, the binding signal was 0.073 normalized occupancy.
Take TCCGAAAA: the binding signal worked out at 0.0774 normalized occupancy.
To AAAAATGG belongs 0.078 normalized occupancy; to CACGTGTA, 0.536 normalized occupancy.
To AACGTGTG belongs 0.108 normalized occupancy; to CACGAATG, 0.0777 normalized occupancy; to CAATTTGG, 0.0724 normalized occupancy.
On to CATGCGCC, for which the binding signal was found to be 0.111 normalized occupancy.
Consider CGTGTGGA, for which the binding signal was found to be 0.0865 normalized occupancy.
Under GCATCACA stands 0.0871 normalized occupancy; under CACCACGG, 0.0774 normalized occupancy; under ACGCGTCA, 0.0796 normalized occupancy.
With CATGCCAC, the binding signal was 0.0989 normalized occupancy.
As to CGTGTGTA, the binding signal amounted to 0.0944 normalized occupancy.
GCATGTCA: the binding signal was determined as 0.0972 normalized occupancy.
In the case of CCGTACAC, the binding signal amounted to 0.0886 normalized occupancy.
With GCATGCGA, the binding signal was determined as 0.119 normalized occupancy.
To CAAACGTG belongs 0.103 normalized occupancy; to AAGAGCAC, 0.0774 normalized occupancy; to ATCATGAC, 0.0868 normalized occupancy.
CTCCCGCC: the binding signal came out at 0.0726 normalized occupancy.
Take CCCATGAC: the binding signal was 0.0853 normalized occupancy.
Under GAGCGTGC stands 0.0887 normalized occupancy; under CGGCAGCC, 0.0724 normalized occupancy.
Under AAACGTAT stands 0.0746 normalized occupancy; under GCATTCTA, 0.0844 normalized occupancy; under CACCACGC, 0.119 normalized occupancy.
Under ACTCCAGT stands 0.0743 normalized occupancy.
On to CTCCACGA, for which the binding signal was 0.0817 normalized occupancy.
Under GGATCGGA stands 0.0725 normalized occupancy; under CAGCACGA, 0.0909 normalized occupancy; under AATATGTA, 0.0801 normalized occupancy.
Under CCACGAGA stands 0.1 normalized occupancy; under CACCCACC, 0.0828 normalized occupancy; under CATGGTAA, 0.0939 normalized occupancy.
To ACATGCGG belongs 0.129 normalized occupancy; to CGTGGTAA, 0.096 normalized occupancy.
Take TTAGTAAA: the binding signal is 0.0726 normalized occupancy.
To CTGACACC belongs 0.0794 normalized occupancy; to AGTGCTAG, 0.0731 normalized occupancy; to ACACATGC, 0.137 normalized occupancy.
With CCCTGCGG, the binding signal came out at 0.0745 normalized occupancy.
Under AAATGCGA stands 0.0758 normalized occupancy; under ATGCCCCA, 0.0786 normalized occupancy.
On to GCATAAGA, for which the binding signal was determined as 0.0799 normalized occupancy.
For CACTTTTA, the binding signal came out at 0.0728 normalized occupancy.
Under ACAGGTCA stands 0.0797 normalized occupancy; under GCAACAGA, 0.0747 normalized occupancy.
For the sequence GCTGACGA, the binding signal amounted to 0.072 normalized occupancy.
Under ATCTCGTA stands 0.0765 normalized occupancy.
As to ATGGCTGC, the binding signal amounted to 0.0809 normalized occupancy.
To AACAATGC belongs 0.0816 normalized occupancy.
For AGTAGGAT, the binding signal was determined as 0.076 normalized occupancy.
Under GGACGTTA stands 0.0789 normalized occupancy; under CCCCGCAG, 0.072 normalized occupancy.
In the case of CCGCATGC, the binding signal was determined as 0.128 normalized occupancy.
Under CGCCAACA stands 0.0741 normalized occupancy; under ATAGTCTG, 0.0754 normalized occupancy; under TACGCGGA, 0.0723 normalized occupancy.
In the case of ATATGTTA, the binding signal is 0.0924 normalized occupancy.
For the sequence ATCGCGTG, the binding signal stood at 0.127 normalized occupancy.
Under CAGACCCC stands 0.085 normalized occupancy.
To CCTCCATC belongs 0.0784 normalized occupancy.
To AAGAACAT belongs 0.08 normalized occupancy; to GCGCGCGC, 0.0821 normalized occupancy; to ATCGTTCG, 0.0755 normalized occupancy.
Turning to CGCTTATA, the binding signal stood at 0.0805 normalized occupancy.
With ACATGACG, the binding signal was 0.0854 normalized occupancy.
Consider GAGTGCAC, for which the binding signal was 0.082 normalized occupancy.
To AAGCACGT belongs 0.102 normalized occupancy; to ACACGTCG, 0.0849 normalized occupancy; to AGATGTTA, 0.0811 normalized occupancy.
To AGAGTCGC belongs 0.0764 normalized occupancy.
Under AACGCTGT stands 0.0729 normalized occupancy; under TAACTAGA, 0.0765 normalized occupancy.
Consider GTAATAAA, for which the binding signal came to 0.076 normalized occupancy.
Consider CAAGCGTG, for which the binding signal was determined as 0.104 normalized occupancy.
To GAATGCCC belongs 0.0765 normalized occupancy; to CCCATGGA, 0.0846 normalized occupancy; to ACATGAGT, 0.09 normalized occupancy.
Under CCATGGTC stands 0.0849 normalized occupancy; under ATTAGTAC, 0.0786 normalized occupancy.
Under CTGCCTAA stands 0.075 normalized occupancy; under GGGCGTGA, 0.0932 normalized occupancy; under ACGTGGCC, 0.094 normalized occupancy.
On to CAAATGCG, for which the binding signal is 0.0791 normalized occupancy.
Under CATGTGGC stands 0.165 normalized occupancy.
To CTCTCGAA belongs 0.0729 normalized occupancy.
Under CCATGCCC stands 0.0935 normalized occupancy.
With CCGTGGCG, the binding signal turned out to be 0.0765 normalized occupancy.
Under CGGCATCC stands 0.078 normalized occupancy; under AGCGTGAC, 0.101 normalized occupancy; under ACTTTACC, 0.0744 normalized occupancy.
Consider CCCGTGCC, for which the binding signal amounted to 0.0787 normalized occupancy.
For GCGTGGAC, the binding signal was found to be 0.0976 normalized occupancy.
Under TATCTTAA stands 0.0728 normalized occupancy; under AGCACGTG, 1 normalized occupancy.
Under CCATGTCC stands 0.0824 normalized occupancy; under ACGTGGGC, 0.1 normalized occupancy.
To CCCGGTAG belongs 0.0721 normalized occupancy; to CAGCACAC, 0.0857 normalized occupancy; to AAAGTGAA, 0.0782 normalized occupancy.
For AACTCACT, the binding signal stood at 0.0726 normalized occupancy.
Under CACGAGAA stands 0.0893 normalized occupancy; under CAAGGAAC, 0.079 normalized occupancy.
Under AAGTGGGA stands 0.0771 normalized occupancy; under ATAGATGC, 0.075 normalized occupancy; under AAACGTTT, 0.0755 normalized occupancy.
Under CTCGCACC stands 0.0733 normalized occupancy; under TATGCTCA, 0.0848 normalized occupancy; under ATCCACAG, 0.078 normalized occupancy.
Consider AGACGTTA, for which the binding signal worked out at 0.0775 normalized occupancy.
Under CAATGCAC stands 0.0848 normalized occupancy; under TTGAGAAA, 0.0807 normalized occupancy; under GTGTGAGA, 0.0806 normalized occupancy.
Regarding CGCATCCC, the binding signal amounted to 0.0821 normalized occupancy.
With ACCACACT, the binding signal was determined as 0.0849 normalized occupancy.
On to CAAATGGG, for which the binding signal worked out at 0.0805 normalized occupancy.
Under TATGCACA stands 0.0883 normalized occupancy; under AATGTACG, 0.0761 normalized occupancy.
On to CCCACAGC, for which the binding signal came to 0.0741 normalized occupancy.
Under CCCTTGCA stands 0.0735 normalized occupancy; under AACACGTC, 0.0786 normalized occupancy.
To CATCATGG belongs 0.0895 normalized occupancy.
Under ACACATGA stands 0.107 normalized occupancy; under AGGCGTTC, 0.0755 normalized occupancy; under ACATGTGC, 0.197 normalized occupancy.
GACGTGCA: the binding signal is 0.0797 normalized occupancy.
Take AAGCGCGG: the binding signal came to 0.0752 normalized occupancy.
To CATGTACC belongs 0.0843 normalized occupancy; to ATTGTTAA, 0.0765 normalized occupancy.
To ACCTAAAT belongs 0.073 normalized occupancy; to ATGCACGG, 0.0875 normalized occupancy.
Under ATCCATGC stands 0.0942 normalized occupancy; under CATGTACG, 0.0957 normalized occupancy; under AGCATATG, 0.103 normalized occupancy.
With ACATCCGC, the binding signal was 0.0795 normalized occupancy.
Under CATTGACG stands 0.0792 normalized occupancy; under AATTACGG, 0.0744 normalized occupancy.
Under CATGAGGA stands 0.106 normalized occupancy; under CGTGTTCA, 0.1 normalized occupancy; under CAACGTAA, 0.0776 normalized occupancy.
Turning to CACCCACG, the binding signal came out at 0.0964 normalized occupancy.
To CATGTTCG belongs 0.0882 normalized occupancy; to CAGATGGG, 0.0837 normalized occupancy; to GTGTGATA, 0.0856 normalized occupancy.
